In the supplement of paper PMC11624193, “Coupling cellular drug-target engagement to downstream pharmacology with CeTEAM” (Nature Communications, 2024):
Values joined by “and” are separate entries in the source; they are usually repeats but may differ in a detail not shown here. Equal values may be shown once. Where a name gives a salt, the structure may show the parent alone.

The molecules below were run against PARP1 L713F-nLuc biosensor (HCT116) (UniProt P09874) (assay: PARP1 L713F-nLuc/akaLuc ratio relative to DMSO control (biosensor stabilization) (fold change); higher = more PARP1 biosensor stabilization (target engagement / stabilizer), active = hit call of the paper). Conditions: stock concentration (mM; final µM = stock mM x 1): 10; 24 h;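 active = log2 fold change beyond 2 SD from the library mean after excluding viability outliers; inactive = within 2 SD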.
Sequence of PARP1 L713F-nLuc biosensor (HCT116) (P09874 whole entry L713F, looked up): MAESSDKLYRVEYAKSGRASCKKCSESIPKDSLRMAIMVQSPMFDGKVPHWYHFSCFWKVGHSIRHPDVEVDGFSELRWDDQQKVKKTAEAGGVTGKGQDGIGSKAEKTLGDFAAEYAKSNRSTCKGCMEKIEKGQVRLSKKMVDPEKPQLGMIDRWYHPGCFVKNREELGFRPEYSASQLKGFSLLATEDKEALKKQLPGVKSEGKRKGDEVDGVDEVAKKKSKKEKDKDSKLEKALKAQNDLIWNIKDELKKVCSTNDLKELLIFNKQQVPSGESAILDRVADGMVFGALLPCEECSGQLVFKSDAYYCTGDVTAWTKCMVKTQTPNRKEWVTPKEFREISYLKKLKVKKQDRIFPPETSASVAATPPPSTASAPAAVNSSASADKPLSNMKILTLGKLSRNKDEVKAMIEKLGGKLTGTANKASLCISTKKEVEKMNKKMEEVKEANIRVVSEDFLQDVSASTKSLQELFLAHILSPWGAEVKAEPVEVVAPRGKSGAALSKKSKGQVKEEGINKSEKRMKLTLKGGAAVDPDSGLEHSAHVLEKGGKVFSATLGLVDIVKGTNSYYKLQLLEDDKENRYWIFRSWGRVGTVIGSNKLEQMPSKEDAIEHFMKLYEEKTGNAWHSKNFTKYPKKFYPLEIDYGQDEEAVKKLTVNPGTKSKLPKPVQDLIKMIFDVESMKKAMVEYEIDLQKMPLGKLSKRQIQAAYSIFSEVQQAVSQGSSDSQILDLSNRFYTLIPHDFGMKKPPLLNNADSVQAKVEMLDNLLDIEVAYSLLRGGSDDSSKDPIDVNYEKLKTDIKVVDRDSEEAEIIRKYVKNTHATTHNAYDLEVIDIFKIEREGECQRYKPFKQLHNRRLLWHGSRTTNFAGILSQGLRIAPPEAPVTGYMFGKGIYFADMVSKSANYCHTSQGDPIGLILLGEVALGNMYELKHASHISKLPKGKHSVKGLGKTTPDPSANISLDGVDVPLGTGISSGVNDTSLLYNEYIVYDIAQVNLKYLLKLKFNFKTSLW

Compound | PARP1 L713F-nLuc/akaLuc ratio
CCN(c1cc(-c2ccc(CN3CCOCC3)cc2)cc(C(=O)NCc2c(C)cc(C)[nH]c2=O)c1C)C1CCOCC1 [Tazemetostat] | 0.962 (inactive)
CS(=O)(=O)c1ccc(-c2cnc(NCc3ccco3)n3cnnc23)cc1 | 0.722 (inactive)
O=C(O)c1ccccc1Nc1cccc(C(F)(F)F)c1 [Flufenamic acid] | 1.23 (inactive)
COC(=O)c1ccc2c(c1)nc(NC(=O)c1ccccc1)n2CCCc1ccccc1 | 0.949 (inactive)
CC(C)N(CCCNC(=O)Nc1ccc(C(C)(C)C)cc1)C[C@H]1O[C@@H](n2ccc3c(N)ncnc32)[C@H](O)[C@@H]1O | 2.19 (inactive)
C=CC(=O)N1CCC[C@@H](n2nc(-c3ccc(Oc4ccccc4)cc3)c3c(N)ncnc32)C1 | 0.773 (inactive)
N[C@H]1C(O)O[C@H](CO)[C@@H](O)[C@@H]1O (stereo partly drawn) [Glucosamine (hydrochloride)] | 1.15 (inactive)
Cc1nc(N)nc(N)c1-c1ccc(Cl)c(Cl)c1 [Metoprine] | 0.685 (inactive)
N#CCC1(n2cc(-c3ncnc4[nH]ccc34)cn2)CN(C2CCN(C(=O)c3ccnc(C(F)(F)F)c3F)CC2)C1 [Itacitinib] | 0.6 (inactive)
CCNC(=O)NCCSC[C@H]1O[C@@H](n2cnc3c(N)ncnc32)[C@H](O)[C@@H]1O | 0.751 (inactive)
COc1ccc(C(=C2C(=O)Nc3ccccc32)c2ccc(OC)cc2)cc1 | 0.833 (inactive)
Cc1nc2sccn2c(=O)c1CCN1CCC(=C(c2ccccc2)c2ccc(F)cc2)CC1 | 1.01 (inactive)
O=C(c1cc(Cc2n[nH]c(=O)c3ccccc23)ccc1F)N1CCn2nc(C(F)(F)F)nc2C1 [Fluzoparib] | 3.72 (active)
O=C(O)CCNc1cc(N2CCc3ccccc3CC2)nc(-c2ccccn2)n1 | 0.92 (inactive)
N#C/C(=C\c1ccc(O)c(O)c1)C(=O)NCc1ccccc1 | 1.13 (inactive) and 0.936 (inactive)
Cc1cc(Nc2cc(N3CCN(C)CC3)nc(Nc3ccc([N+](=O)[O-])cc3)n2)n[nH]1 | 1.52 (inactive)
NC(=O)c1ncn(C2OC(CO)C(O)C2O)c1N (stereo not drawn) [AICAR (phosphate)] | 1.04 (inactive)
CCCCCC1CC1CC1CC1CCCCCCCC(=O)OC (stereo not drawn) | 1 (inactive)
CC1=C(/C=C/C(C)=C/C=C/C(C)=C/C(=O)O)C(C)(C)CCC1 [Tretinoin] | 0.599 (inactive)

Compound | PARP1 L713F-nLuc/akaLuc ratio
Cc1nc(Nc2n[nH]c3c2CN(C(=O)N[C@H](CN(C)C)c2ccccc2)C3(C)C)c2sccc2n1 | 5.51 (active)
O=C(Nc1ccnc(NC(=O)C2CC2)c1)c1c(Cl)cccc1Cl | 1.13 (inactive)
N#CCNC(=O)c1ccc(-c2ccnc(Nc3ccc(N4CCOCC4)cc3)n2)cc1 [Momelotinib] | 0.661 (inactive)
COc1cc2onc(C)c2cc1NS(=O)(=O)c1cc(Br)ccc1OC | 0.95 (inactive)
C=C(C)[C@@H](CC=C(C)C)C[C@@]12C[C@@H](CC=C(C)C)C(C)(C)[C@@](CC=C(C)C)(C(=O)C(C(=O)c3ccc(O)c(O)c3)=C1O)C2=O [Garcinol] | 0.631 (inactive)
CC(=O)Nc1ccccc1-c1cccc2c1[nH]c1ccccc12 | 0.622 (inactive)
NC(=O)C1CCN(CC(=O)Nc2ccc(Br)cc2)CC1 | 0.965 (inactive)
COc1cc2c(cc1OCCCN1CCCC1)N=C(N)C21CCC1 | 0.685 (inactive)
CC(=O)N1CCC(Nc2cc(C(=O)NC[C@H](O)CN3CCc4ccccc4C3)ncn2)CC1 | 0.707 (inactive)
N=C(NOCC(O)CN1CCCCC1)c1cccnc1 (stereo not drawn) | 0.933 (inactive)
CCS(=O)(=O)N1CCC([C@@H](C)n2c(C)c(C(=O)NCc3c(OC)cc(C)[nH]c3=O)c3ccccc32)CC1 (racemic) [CPI-169 (racemate)] | 1.12 (inactive)
CC(C)c1cccc(=O)c(O)c1 [Hinokitiol] | 0.993 (inactive)
CS(=O)(=O)CCNCc1ccc(-c2ccc3ncnc(Nc4ccc(OCc5cccc(F)c5)c(Cl)c4)c3c2)o1 [Lapatinib] | 0.617 (inactive)
O=C(CC[C@H](NC(=O)OCc1ccccc1)C(=O)O)NCCCC[C@H](NC(=O)OCc1ccccc1)C(=O)Nc1ccccc1 | 1.06 (inactive)
CN(C)C(=O)/C(C#N)=C/c1ccc(-c2nc3cnc4[nH]ccc4c3n2C2CCCCC2)o1 | 1.08 (inactive)
Cn1cc(-c2cn3nccc3c(-c3cnn([C@]4(CC#N)C[C@@H](C#N)C4)c3)n2)cn1 [Ropsacitinib] | 1.02 (inactive)
CCN(CCO)CCCOc1ccc2c(Nc3cc(CC(=O)Nc4cccc(F)c4)[nH]n3)ncnc2c1 [Barasertib-HQPA] | 0.878 (inactive)
CC(=O)Nc1cccc(-n2c(=O)n(C3CC3)c(=O)c3c(Nc4ccc(I)cc4F)n(C)c(=O)c(C)c32)c1 | 0.502 (inactive)
O=c1[nH]c(CSC2CCC(O)CC2)nc2cc(OCC3CC3)cc(F)c12 (stereo not drawn) | 1.21 (inactive)
